Measured values from PubChem BioAssay (NCATS).
Records with an inconclusive call do not appear. Active and inactive are the calls of the source. Calls follow the shape of the dose curve; as a rule, active = well fitted cell-killing curve with a large enough effect; inconclusive = small, poorly fitted or top-dose-only effect; inactive = flat fitted curve, though single readings scatter.

Test: Cell Viability - LYMP2-021 (AID 974);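 also: compound exposure lasts 24 hours at 37 °C; nearly all actives have a fitted effect of over 55% in size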
Details: LYMP2-021 lymphoblastoid cells viability; series mostly up to 92.2 µM; activity change, negative = cytotoxicity: at the top concentration
Excerpt: NIH Chemical Genomics Center [NCGC]
NIH Molecular Libraries Screening Centers Network [MLSCN]
National Institutes of Environmental Health Sciences [NIEHS]
National Toxicology Program [NTP]
We have developed a 1536-well cell-based assay for quantitative high throughput screening (qHTS) against a number of cell lines to determine in vitro cytotoxicity of small molecules. This particular assay uses a human lymphoblastoid cell line (LYMP2-021) purchased from Coriell Institute for Medical Research.
NCGC Assay Protocol Summary:
The CellTiter-Glo luminescent cell viability assay (Promega) is a homogeneous method to measure the number of viable cells in culture. The end point readout of this assay is based on quantitation of intracellular ATP, an indicator of metabolic activity, using the luciferase reaction. Luciferase catalyzes the oxidation of beetle Luciferin to oxyluciferin and light in the presence of ATP. The luminescent signal is proportional to amount of ATP present.
Using the CellTiter-Glo luminescent cell viability assay, the amount of cellular ATP was measured in the lymphoblastoid cell line with complete culture medium following compound treatment for 24 hours. The assay was performed in opaque white Kalypsys 1536-well plates. In the screen, tetraoctylammonium bromide was used as positive control. Library compounds were measured for their ability to cause acute toxicity in the cell line, as reflected by a decrease in intracellular ATP levels, in a concentration-dependent manner. […] AC50 values were determined from concentration-response data modeled with the standard Hill equation.
qHTS protocol for CellTiter Glo lymphoblastoid cellular assay
[Step] [Parameter] [Value] [Description]
1. Reagent; 5 uL; 2500 lymphoblastoid cells/well
2. Time; 5 hr; 37 C incubation
4. Controls; 23 nL; Tetraoctylammonium bromide 6.4pM to 92 uM
5. Time; 24 hr; 37 C incubation
6. Reagent; 5 uL; CellTiter Glo reagent
7. Time; 30 min; Room Temperature
8. Detection; Luminescence; Viewlux plate reader
Keywords: cell viability, cytotoxicity, lymphoblastoid cell line, luminescence, NTPHTS, NTPHTS_NCGC, NIEHS, DSSTox, MLSMR, MLSCN, NIH Roadmap, qHTS, NCGC
% is scaled to controls: 0 for no effect and ±100 for the full control effect; potency is read from the fitted curve at half-maximal effect.

Compound | Potency | activity change, negative = cytotoxicity
O=NO | inactive | 
NC1=NC(S)C2N=CN=C2N1 (stereo not given) | 15.8 µM (active) | 
COc1ccc2nc(N)sc2c1 |  | 2.66% (inactive)
COC(=O)c1ccc(C=O)cc1 |  | -1.73% (inactive)
ClCCCl |  | -5.32% (inactive)
CN(C)CCCCCCN(C)C |  | -9.33% (inactive)
CC1(C)CC(N=C=O)CC(C)(CN=C=O)C1 (stereo not given) |  | -1.94% (inactive)
c1ccc2scnc2c1 |  | -3.28% (inactive)
O=C1CCc2ccccc2O1 |  | -2.33% (inactive)
CCC(C)c1ccccc1O (stereo not given) | inactive | 
CC(=O)OC/C=C(\C)CCC=C(C)C |  | -2.63% (inactive)
Cc1ccc(N)c([N+](=O)[O-])c1 |  | -3.21% (inactive)
O=[N+]([O-])c1cccc(Cl)c1Cl |  | 1.42% (inactive)
C[C@H](CCC(=O)O)[C@H]1CC[C@H]2[C@@H]3CC[C@@H]4C[C@H](O)CC[C@]4(C)[C@H]3CC[C@]12C |  | -0.634% (inactive)
O[C@@H]([C@H](O)[C@@H](O)CBr)[C@@H](O)CBr |  | -3.48% (inactive)
CCC(O)OC(O)CC (stereo not given) | inactive | 
CCCCOCCO | inactive | 
CC1=CC(C)(C)Nc2ccccc21 | inactive | 
CCCCC(CC)CN (stereo not given) | inactive | 
CCCCCCCCCCCCCCC1CO1 (stereo not given) |  | -2.3% (inactive)

Compound | Potency | activity change, negative = cytotoxicity
CC(C)=CCCC(C)CCO (stereo not given) |  | -4.51% (inactive)
c1ccc2c(c1)[nH]c1ccccc12 |  | -2.3% (inactive)
C=CC(=O)OCCOCCOCCOCCOC(=O)C=C | 15.8 µM (active) | 
CCO |  | 4.08% (inactive)
COC(=O)CCCCC(=O)OC |  | -5.25% (inactive)
C=C(C)C1CC=C(C)C(O)C1 (stereo not given) |  | -1.85% (inactive)
Cc1cccc([N+](=O)[O-])c1C |  | -4.03% (inactive)
CC1=C2[C@H](/C=C(\C)C(=O)O)CC[C@@H](C)[C@H]2CC1 |  | -11.8% (inactive)
O=C(O)c1ccccc1C(c1ccc(O)cc1)c1ccc(O)cc1 |  | 3.48% (inactive)
CCCN(CCC)C(=O)SCC |  | -2.24% (inactive)
CCCCCCCCO |  | -0.428% (inactive)
C=Cc1ccccc1Cl |  | -0.951% (inactive)
O=C(O)CC(C(=O)O)C(CC(=O)O)C(=O)O (stereo not given) |  | -5.23% (inactive)
O=C1c2ccccc2C(=O)C1c1ccc2ccccc2n1 |  | -22.4% (inactive)
c1ccccc1 | inactive | 
CC12CCC(CC1=O)C2(C)C (stereo not given) |  | -4.69% (inactive)
C=CC(=C)CCC=C(C)C |  | -3.35% (inactive)
C1OCOCO1 |  | -2.9% (inactive)
Nc1ccc(Cl)cc1Cl |  | 1.65% (inactive)
COc1ccc(/C=C/c2cc(OC)cc(=O)o2)cc1 |  | -4.22% (inactive)
